This is a sample that favours compounds with a hit; in the whole collection about 9.4% have one here.
Pf growth 96h: P. falciparum growth inhibition at 96 hours. P. falciparum luciferase reporter growth, 96 h. Potency, µM (doses to about 28.7 µM), for the others: top-dose activity change, negative = inhibition, most hits filed as inhibitors. 6.9% of 320,000 active; note: % is set by controls: 0 for no effect and ±100 for the full control effect
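Two parasite generations (96 h, 37 C, 5% CO2) of compound exposure in infected erythrocytes (0.05% parasitemia, 2% hematocrit). Luciferase-reporter P. falciparum; decreased luminescence indicates inhibited growth, aimed at apicoplast-acting delayed death.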
Pf growth 48h: inhibits P. falciparum growth in the first generation, 48 h. P. falciparum luciferase growth in erythrocytes, 48 h. Potency, µM (doses to about 28.7 µM), without a hit: at the highest dose activity change, negative = inhibition, most hits filed as inhibitors. 5.9% of 310,000 active. AID 504832; note: % is set by controls: 0 for no effect and ±100 for the full control effect
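Cell-based growth assay: transgenic P. falciparum expressing firefly luciferase, cultured in red cells within RPMI 1640 containing 0.5% w/v Albumax, 24 mM bicarbonate and gentamycin. A drop in luciferase activity indicates inhibition.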
SARS PLP yeast: SARS-CoV PLP inhibition in yeast; S. cerevisiae expressing SARS-CoV PLpro, growth rescue; 0.19% of 330,000 active; Potency, µM (top dose mostly 32.9 µM), for inactives: at the top dose activity, positive = growth rescue, most hits filed as activators; calls by dose curve; note: 0% is about no effect; nearly all actives have a fitted effect of over 55% in size
AMA1-RON2 inh: disrupts binding of P. falciparum AMA1 to RON2; AlphaScreen AMA1-biotinylated RON2 peptide binding; Potency, µM (highest dose often 58.2 µM), without a hit: at the highest dose activity change, negative = inhibition, usual class: inhibitors; 0.2% of 360,000 active;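 note: 0% = vehicle wells and -100% = peptide control; nearly all actives have a fitted effect of over 45% in size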
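AMA1 (3D7) with his tag at 25 nM final met compounds first, then biotinylated RON2 peptide at 25 nM; detection used donor plus acceptor beads, 10 µg/mL apiece, read by AlphaScreen after 30 min at room temperature.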
The depositor's hits bear a star; i = inactive; ? = inconclusive; . = not tested or not shown; [ ] = remark or other dose. Unless noted, calls come from the whole dose curve; as a rule, active = well fitted curve in the direction sought with a large enough effect; inconclusive = small, poorly fitted or top-dose-only effect, or another doubt; inactive = no such curve, though single readings can be large; an effect the other way counts as inactive or inconclusive. Potency is the fitted concentration of half-maximal effect.

SMILES	Pf growth 96h	Pf growth 48h	SARS PLP yeast	AMA1-RON2 inh
COc1ccc(N(C)C(=O)c2cc3c(s2)-c2ccc(Cl)cc2S(=O)(=O)C3)c(OC)c1	13.1µM*	?	0.5%	2.1%
O=c1cc(-c2ccccc2)c2ccc(O)c(CN3CCCCC3)c2o1	26.8%	10.4µM*	1.7%	5.9%
Cc1cccc(NC2=C/C(=N/S(=O)(=O)c3cccs3)c3ccccc3C2=O)c1	-8.8%	0.522µM*	2.5%	?
COc1cc(S(=O)(=O)N2CCC(c3nc4ccccc4s3)CC2)ccc1S(=O)(=O)N1CC(C)CC(C)C1 (stereo not drawn)	21.1%	?	11.2%	-5.7%
Cc1c(C(=O)NCc2ccc3c(c2)OCO3)oc2ccc(Br)cc12	.	-13.1%	-26.9%	-5.3%
CCc1nc2ccc(C(=O)Nc3ccc4c(c3)OCO4)cc2nc1CC	?	37.0%	-1.0%	-16.3%
COc1ccccc1C=C1SC(=S)NC1=O	.	.	.	1.0%
O=C(O)/C=C/C(=O)c1c(-c2ccccc2)[nH]c2ccccc12	4.15µM*	6.57µM*	0.3%	5.5%
O=C1CN(C(=O)c2ccc(Br)o2)C(c2ccccc2)c2cc(Br)ccc2N1 (stereo not drawn)	5.86µM*	.	-6.0%	-27.6%
COc1ccc(Cn2c(O)c(C=NCCCn3ccnc3)c(=O)[nH]c2=O)cc1	?	?	-2.6%	-6.4%
Cc1cc(OCC(=O)NCCN2CCOCC2)cc(C)c1Cl	20.9%	-3.4%	0.3%	4.9%
Cc1cc(OCc2nnc(SC(C)C(=O)O)n2-c2ccccc2)ccc1Cl (stereo not drawn)	?	-0.9%	7.3%	0.0%
COc1cc(CN2CC(=O)N(c3ccc(C)c(Cl)c3)C2=S)cc(OC)c1OC	-1.0%	2.08µM*	-4.3%	-3.4%
O=C(NN=C(Cc1ccccc1)Cc1ccccc1)c1ccccc1F	22.8%	7.1%	-6.3%	53.5%
O=C(Nc1ccccc1N1CCN(C(=O)c2ccccc2)CC1)c1ccc(Cl)cc1	-35.6%	?	-1.6%	-6.2%
Cc1ccc(COn2nnc3ccc(S(=O)(=O)N4CCOCC4)cc32)cc1	?	-11.5%	-2.9%	-0.4%
O=C(NN1CCOCC1)c1cc(-c2cccs2)nc2ccccc12	-0.3%	5.8%	7.9%	10.6%
CCCC(C(=O)NC1CCCC1)N(CCN(CC)CC)C(=O)c1snc(C(N)=O)c1N (stereo not drawn)	36.0%	24.4%	0.5%	9.5%
CCCCNC(=O)CSc1nc2ccc(N3CCOCC3)cc2c(=O)n1CCc1ccccc1	?	?	2.3%	4.0%
O=C(N/N=C\c1cn(-c2ccccc2)nc1-c1ccccc1)c1ccc2c(c1)OCO2	11.7µM*	?	-0.4%	-6.8%
COc1ccc2nc(C)cc(SCC(=O)N/N=C/c3ccccc3)c2c1	4.15µM*	-21.1%	21.7%	39.4%
O=C(NNc1nc2ccc(Cl)cc2s1)c1cc(-c2cccs2)nc2ccccc12	7.38µM*	?	-60.1%	84.4%
COC(=O)C1=C(C)N(CCc2cc(OC)c(OC)c(OC)c2)C(=O)N[C@H]1c1ccc(Br)cc1	10.4µM*	13.1µM*	7.6%	.
Cc1ccc(C)n1/N=C1/NC(=O)CS1	.	9.7%	-0.1%	?
CCOc1cc(C)c(-c2onc(C(F)(F)F)c2-c2csc(C)n2)c(O)c1	1.85µM*	1.65µM*	-41.4%	1.0%
SMILES	Pf growth 96h	Pf growth 48h	SARS PLP yeast	AMA1-RON2 inh
O=C(N/N=C/C(Br)=C/c1ccccc1)C1CC1	9.28µM*	?	-6.9%	11.9%
CC(C)C(C(=O)NC(C)(C)C)N(CCN1CCOCC1)C(=O)CNS(=O)(=O)c1ccccc1 (stereo not drawn)	1.85µM*	-10.6%	16.3%	6.9%
CCCCNC(=S)N1CCN(C(c2ccccc2)c2ccccc2)CC1	16.6%	10.4µM*	2.5%	-1.0%
COc1ccc(Cn2nnnc2C(c2ccccc2Cl)N2CCN(C3CCCC3)CC2)cc1 (stereo not drawn)	75.1%	14.7µM*	7.5%	-3.1%
Cc1ccc(S(=O)(=O)N2CCCCC2c2cccnc2)c(C)c1C (stereo not drawn)	0.329µM*	?	-3.2%	0.0%
COc1ccc(NC(=O)Nc2cccc(NC(C)=O)c2)c(OC)c1	11.7µM*	11.1%	-1.6%	-0.1%
C[C@]12CCC3[C@@H](CC[C@H]4C[C@@H](O)CC[C@]34C)C1CCC2=O (stereo partly drawn)	1.7%	9.7%	-5.7%	-7.2%
Cc1c(C)c2c(c(C)c1OC(=O)CCC(=O)O)CC[C@@](C)(CCC[C@H](C)CCC[C@H](C)CCCC(C)C)O2	12µM*	?	.	.
CCOC(=O)c1ccc(CNC(=O)CSc2nnnn2-c2ccc(Cl)cc2)o1	.	11.2%	5.4%	1.9%
CC(C)Sc1sc(C(=O)O)c(-c2ccc(Cl)cc2)c1C#N	-9.1%	2.2%	0.7%	2.0%
C/C(=N\NC(=O)c1ccn(C)n1)c1ccc(NC(=O)C2CCCC2)cc1	11.7%	26.6%	5.3%	13.9%
Oc1ccc(/C=N/NC(=S)Nc2cccnc2)c(O)c1O	?	?	24.2%	?
Clc1ccc(C2=CSC3=NCCN23)cc1Cl	?	?	-5.5%	-4.0%
Cc1cccc(-c2nc3cc(NC(=O)C4CCCO4)ccc3o2)c1 (stereo not drawn)	-1.0%	123.1%	-21.6%	9.9%
COc1ccc(CC(=O)N2CCN(C(=O)Cc3ccc(OC)cc3)CC2)cc1	3.29µM*	-27.8%	2.0%	1.4%
COC(=O)C1CCN(C(=O)c2ccc3nccnc3c2)CC1	?	17.8%	-1.4%	4.2%
COc1cc(S(=O)(=O)Nc2cccc3cn[nH]c23)c(OC)cc1C	2.94µM*	10.4µM*	0.7%	0.0%
COC(=O)[C@@]1(Cc2ccc(F)cc2)[C@H]2c3cc(C(=O)N(C)C)n(Cc4ccc(C)o4)c3C[C@H]2CN1C(=O)c1ccccc1	.	.	.	-19.0%
CC(C)(/C=N/O)N(O)C=C1C=CC(=O)C=C1	0.0%	-1.3%	-0.9%	-8.0%
CCN(CC)S(=O)(=O)c1ccc2oc(C(=O)Nc3ccc(OC)cc3OC)c(C)c2c1	?	?	-3.9%	-0.5%
CC1CC(C)CN(C(=O)C(C)N2CCN(S(=O)(=O)c3ccc(C(F)(F)F)cc3)CC2)C1 (stereo not drawn)	.	.	.	-5.6%
Cn1c(=O)cc(OCC(=O)NCCCN2CCN(c3cccc(Cl)c3)CC2)c2ccccc21	11.7µM*	?	-8.8%	0.4%
CCc1nonc1NC(=O)COc1cc(C)c(Cl)c(C)c1	10.8%	?	-6.4%	-3.5%
CC(=O)N1CCc2cc(NC(=O)C3(C)CCN3Cc3ccccc3OC(F)F)ccc21 (stereo not drawn)	.	.	.	0.9%
CCOC(=O)Cc1csc(NC(=S)NC(=O)c2ccc(C)cc2)n1	3.7µM*	2.94µM*	-21.5%	51.9%
SMILES	Pf growth 96h	Pf growth 48h	SARS PLP yeast	AMA1-RON2 inh
O=C(OCCN1CCCCC1)c1ccc(O)cc1	.	6.4%	7.3%	2.6%
Nc1nc(CN2CCN(C(c3ccccc3)c3ccccc3)CC2)nc(Nc2ccccc2)n1	4.65µM*	8.28µM*	2.1%	-16.4%
O=C(NCCO)C(=O)NCC1OCCCN1S(=O)(=O)c1cccs1 (stereo not drawn)	15.2%	27.7%	19.3%	-3.4%[11.6 µM]
COc1ccc(N=c2cc(-c3ccc(OC)cc3)oc3ccccc23)cc1	-100.1%	?	-39.9%	12.6µM*
O=C(CSc1nccc(=O)[nH]1)NC1CCCc2ccccc21 (stereo not drawn)	37.8%	-14.2%	0.3%	-4.0%
CC(OC(=O)Nc1cccc(Cl)c1)C(=O)O (stereo not drawn)	37.1%	2.6%	-1.6%	16.9%

Source: PubChem BioAssay (National Center for Advancing Translational Sciences (NCATS))
